Records with an inconclusive call do not appear. Calls of active or inactive are those of the source. Rule for the calls: active = hit-call score of the fitted dose curve at least 0.9, where 1 is the maximum; inconclusive = response in the unintended direction; inactive = score below 0.9.

This experiment can be described thus: ATG_M_06_TRANS: Attagene TRANS-FACTORIAL HepG2 Assay for M06 Transcription Factor (Internal Marker) (AID 2282983). As to conditions: HepG2 Attagene TRANS M06 internal marker reporter. As to the method: ATG_TRANS is a cell-based, multiplexed-readout assay that uses HepG2, a human liver cell line, with measurements taken at 24 hours after chemical dosing in a 24-well plate.ATG_M_06_TRANS is one of 30 assay component(s) measured or calculated from the ATG_TRANS assay. It is designed to make measurements of mRNA induction, a form of inducible reporter, as detected with fluorescence intensity signals by Reverse transcription polymerase chain reaction (RT-PCR) and Capillary electrophoresis technology.Data from the assay component ATG_M_06_TRANS was analyzed into 1 assay endpoint. This assay endpoint, ATG_M_06_TRANS, was analyzed in the positive analysis fitting direction relative to DMSO as the negative control and baseline of activity. Using a type of inducible reporter, measures of mRNA for gain-of-signal activity can be used to understand the background control at the transcription factor-level as they relate to the gene . Furthermore, this assay endpoint can be referred to as a secondary readout, because this assay has produced multiple assay endpoints where this one serves a background control function. To generalize the intended target to other relatable targets, this assay endpoint is annotated to the background measurement intended target family, where the subfamily is internal marker.
Human liver HepG2 cells are transiently transfected with multiple reporter transcription units (MRTUs) in 6-well plates using FuGene 6 reagent (Roche; 3 ml FuGene/1 mg DNA). The MRTU constructs are regulated by a cis-regulating element (promoter). […] A major difference between the CIS and TRANS system is that in CIS activities of endogenous TFs are measured, whereas the TRANS assay evaluates changes in activities of exogenous, chimeric NR-Gal4 proteins. […] At the end of 24 hour incubation, total RNA was isolated using TriZol reagent (Invitrogen). The isolated RNA is then reverse-transcribed using oligo(dT) primer and Mo-MLV reverse transcriptase (Invitrogen) with DNAse I (Ambion) treatment for 30 min. The one-tenth of the produced cDNA was amplified by PCR using Taq DNA polymerase (Invitrogen) and two reporter sequence-specific primers. The PCR products were fluorescently labeled by primer extension with 6-arboxyfluorescein (6-FAM) 5'-labeled reporter sequence-specific primer (2 min at 95 C, 20 s at 68 C and 10 min at 72 C) and these products were digested with 5U of HpaI (New England Biolabs) for 2h at 37 C. The fragments were purified using Qiaquick PCR columns (Qiagen), analyzed on an ABI 3130xL genetic analyzer (Applied Biosystems) with peak positions identified by using a set of X-rhodamine (ROX)-labeled MapMarker1000 molecular weight standards (BioVentures). The raw capillary electrophoresis data was processed using Attagraph software (Attagene).
For the compound `O=C(O)c1ccc2c(c1)nc(C(=O)NC1CCN(C3CC3)CC1)n2Cc1cc(-c2ccc(Cl)s2)on1`, the compound was called inactive. Consider `O=S1(=O)CCCO1`, for which the call was inactive. For `O=c1[nH]cnc2c1ncn2[C@H]1CC[C@@H](CO)O1`, the compound was classed as inactive. For `COS(C)(=O)=O` the value was “inactive”; for `OC(CCl)CCl`, “inactive”; for `NNC(=O)c1ccncc1`, “inactive”.

As for `Cn1cc[nH]c1=S`, the compound was called inactive. For the compound `CCCCCCCCN(C)C`, the result was inactive. On to `O=S(=O)(O)c1ccc(N=Nc2c(O)ccc3cc(S(=O)(=O)O)ccc23)cc1`, for which the compound was called inactive. For `CCN(CC)C(=S)SSC(=S)N(CC)CC`, the call was inactive. In the case of `CC(C)CCCCCCOC(=O)C1CCCCC1C(=O)OCCCCCCC(C)C` (stereo not given), the compound was classed as inactive. On to `CC[C@H](C)C(=O)O[C@H]1C[C@H](O)C=C2C=C[C@H](C)[C@H](CC[C@@H](O)C[C@@H](O)CC(=O)O)[C@H]21`, for which the outcome was inactive. Consider `OCc1ccccc1`, for which the compound was called inactive. For `FC(F)(F)C(F)(F)C(F)(F)C(F)(F)C(F)(F)C(F)(F)I`, the result was inactive. `CCc1cccc(CC)c1N`: the compound was classed as inactive.

For the compound `O=C(Cl)C(F)(F)C(F)(F)C(F)(F)C(=O)Cl`, the outcome was inactive. In the case of `Cc1nccn1-c1ccc(Sc2cccc(C3(C(N)=O)CCOCC3)c2)cc1` it was “inactive”.

In the case of `C[C@]12C=CC(=O)C=C1CC[C@H]1[C@@H]3C[C@@H](O)[C@](O)(C(=O)CO)[C@@]3(C)C[C@H](O)[C@@]12F`, the result was inactive. In the case of `CCCOc1ccc(S(=O)(=O)N2CCN(CC)CC2)cc1-c1nc2c(CC)n(Cc3ccccn3)nc2c(=O)[nH]1` it was “inactive”; in that of `NC(=O)N1c2ccccc2C=Cc2ccccc21`, “inactive”. On to `NC(=O)NN=Cc1ccc([N+](=O)[O-])o1`, for which the outcome was inactive. As for `O=C(O)[C@H](O)[C@@H](O)C(=O)O`, the outcome was inactive.

With `CCn1nc(C)c2c1C(=O)NCC(c1ccc(O)cc1)=N2`, the call was inactive. `CCCCCOC(C)=O`: the compound was classed as inactive. As to `CCCCCCOC(=O)CC(CC(=O)OCCCCCC)(OC(=O)CCC)C(=O)OCCCCCC`, the compound was classed as inactive. Turning to `COCc1nnc(-c2ccc[n+]([O-])c2)n1-c1c(Cl)c(Cl)cc2[nH]c(=O)c(=O)[nH]c12`, the call was inactive. Consider `NCC(F)(F)C(F)(F)C(F)(F)C(F)(F)F`, for which the compound was classed as inactive. Consider `O=C1CN(N=Cc2ccc([N+](=O)[O-])o2)C(=O)N1`, for which the result was inactive.

Take `NC(=O)N(O)[C@@H]1COc2cc(OCc3ccccc3)ccc21`: the result was inactive. Regarding `C[Si](C)(C)C(F)(F)C(F)(F)C(F)(F)F`, the outcome was inactive.

Consider `FC(F)C(F)(F)COCC1CO1` (stereo not given), for which the outcome was inactive.

Consider `OC[C@H]1O[C@@](CO)(O[C@H]2O[C@H](CO)[C@@H](O)[C@H](O)[C@H]2O)[C@@H](O)[C@@H]1O`, for which the compound was called inactive.

Consider `CNC(C)=O`, for which the outcome was inactive. For `O=C(NO)C1(NS(=O)(=O)c2ccc(Oc3ccc(F)cc3)cc2)CCOCC1`, the compound was called inactive. Turning to `OCc1c[nH]c2ccccc12`, the outcome was inactive. Take `CCCCN1C(=O)[C@@H]([C@H](O)C2CCCCC2)NC(=O)C12CCN(Cc1ccc(Oc3ccc(C(=O)O)cc3)cc1)CC2`: the compound was classed as inactive. In the case of `CCOc1ccc2[nH]cc(C(=O)NCc3ccccc3)c(=O)c2n1`, the result was inactive. On to `O=C(N[C@H](CO)[C@H](O)c1ccc([N+](=O)[O-])cc1)C(Cl)Cl`, for which the result was inactive.

As for `COc1cc2c(c(OC)c1OC)-c1ccc(OC)c(=O)cc1[C@@H](NC(C)=O)CC2`, the result was inactive.

For `CCCc1ccccc1`, the outcome was inactive.

The values are drawn from PubChem BioAssay (EPA / NIEHS).
